The source of these data is PubChem BioAssay (NCATS).

Assay [1] concerns the target Cytochrome P450 1A2 (Homo sapiens) (UniProt P05177). The assay is described as follows: p450-cyp1a2 (AID 410; calls by dose curve; note: potency is the fitted concentration of half-maximal effect). The essentials:
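O-Demethylation of luciferin 6' methyl ether by human CYP1A2 is monitored as luciferase luminescence. Substrate sits at Km (100uM); enzyme is 20nM. Values are scaled to 57 uM furafylline as maximal inhibition.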

Assay [2] is described as follows: NFAT Signaling Pathway (AID 444; active = well fitted curve in either direction with a large enough effect, not every such curve was filed as active;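 note: carbachol stimulus at about its EC50 of 1 µM final; % is set by controls: 0 for no effect and ±100 for the full control effect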). The conditions noted are these: Jurkat NFAT-bla M1, carbachol, beta-lactamase ratio, 5 h; at 38 µM (top of the series). The essentials: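 Jurkat cells with NFAT-driven β-lactamase reporter and co-expressed M1 receptor, stimulated with carbachol (final 1 uM, ~EC50), compound titration, 5 h at 37 °C. CCF4 loaded 1 h at RT; 460/530 nm ratio gave %activity and AC50.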

The nature of assay [3]: Stat Signaling Pathway (AID 446; active = well fitted curve in either direction with a large enough effect, not every such curve was filed as active;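 note: ME-180 cervical cancer cells given 40 pM IL-6 alongside compound; SIE-controlled beta-lactamase reporter measured as 460/530 nm FRET emission ratio; % is set by controls: 0 for no effect and ±100 for the full control effect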). The essentials:
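Emission at 460 and 530 nm (excitation 405 nm) reports SIE-controlled beta-lactamase in ME-180 cells. Cells received compound with 40 pM IL-6 for 5 hrs at 37 C; data scaled between 300 pM IL-6 and 125 nM JAK-inhibitor controls.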

Assay [4] has as its target Guanine nucleotide-binding protein G(i) subunit alpha-1 (Homo sapiens) (UniProt P63096). The assay can be described thus: qHTS Assay for Inhibitors of RGS12 GoLoco Motif Activity (Green Fluorophore) (AID 879).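 Note: 0% = labeled peptide with Gαi1 and full inhibition = labeled peptide alone without protein; negative values mean loss of peptide binding seen as reduced polarization.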 The essentials: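 A drop in FITC polarization marked displacement of the FITC-tagged RGS12 GoLoco peptide (10 nM) from Gαi1 (50 nM). Compounds were incubated 10 min at room temperature in Tris pH 7.5 buffer containing 150 mM NaCl, 0.1 mM GDP and 0.05% NP40; unlabeled peptide titration served as control.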
On the technique in general: qHTS replaces the single test concentration by a dilution series.

The target in assay [5] is Cytochrome P450 3A4 (Homo sapiens) (UniProt P08684). The assay can be described thus: qHTS Assay for Activators of Cytochrome P450 3A4 (AID 885). Note: nearly all actives have a fitted effect of over 65% in size. The essentials: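 Activators are scored by enhanced luminescence from CYP3A4 conversion of luciferin-PPXE (25uM, equal to KM) to luciferin, after 60 min at RT with an NADPH-regenerating system.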
Assay [6] can be described thus: qHTS Assay for Identification of Small Molecule Antagonists for Thrombopoietin (TPO) Signaling Pathway (AID 918). Note: potency is the fitted concentration of half-maximal effect; nearly all actives have a fitted effect of over 60% in size. The conditions noted are these: TPO-dependent cell signaling reporter, antagonist mode. The essentials: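 Inhibitors of TPO signaling are sought by stimulating IL-3-starved murine Ba/F3 cells (human TPO receptor, Glycoprotein IIb-driven luciferase) with TPO at its EC50 of 26 pM alongside compound. After 24 hrs at 37 C, reporter luminescence is measured.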

The target of assay [7] is Muscarinic acetylcholine receptor M1 (Rattus norvegicus) (UniProt P08482). The assay is described as follows: qHTS Assay for Antagonists of Acetylcholine Muscarinic M1 Receptor: Measurement of IP-One Response (AID 944). Note: nearly all actives have a fitted effect of over 75% in size. The essentials: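 Antagonist mode with rat M1 receptor transfected into CHO cells. Compound is added first for 10 min, carbachol at its EC80 follows for 30 min, and lysis reagents then allow TR-FRET detection of accumulated IP1.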

Assay [8] deals with Pyruvate kinase (Leishmania mexicana) (UniProt Q27686). The assay can be described thus: qHTS Validation Assay for Inhibitors of Leishmania Mexicana Pyruvate Kinase (AID 945).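 Note: 0% = DMSO only neutral control wells.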 The essentials: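 Eight-point qHTS titrations; enzyme 0.2 nM LmPYK (E451W mutant); substrates 0.5 mM PEP, 0.1 mM ADP; 7 mM MgCl2; 1 h room temperature; PKLight luminescence normalized to neutral control.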

The target in assay [9] is Pyruvate kinase PKM (Homo sapiens) (UniProt P14618). The assay is described as follows: qHTS Assay for Activators of Human Muscle Pyruvate Kinase (AID 954; active = well fitted curve in the direction sought with a large enough effect, not every such curve was filed as active;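 note: 0% = uninhibited enzyme and -100% = no enzyme or full thiadiazolimine inhibition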). The essentials:
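PKM2, human, >95% pure, 0.1 nM; PEP 0.5 mM (Km), ADP 0.1 mM; 50 mM imidazole pH 7.2, 50 mM KCl, 0.01% Tween 20, 0.05% BSA; 1 h RT; luciferase luminescence readout.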

Assay [10] concerns the target Alpha-galactosidase (Coffea arabica) (UniProt Q42656). The assay can be described thus: Counterscreen for Glucocerebrosidase Inhibitors: qHTS Assay for Coffee Bean alpha-Galactosidase at pH 4.5 (AID 957).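 Note: plate controls were enzyme alone for no effect and no enzyme for full effect.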 The essentials:
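Enzyme is added first (2 nM final), then compounds titrated from 0.7 nM to 77 uM, then 80 uM 4-methylumbelliferyl alpha-D-galactopyranoside; after 20 min at room temperature a pH 10 NaOH/glycine stop precedes fluorescence reading at 365/440 nm.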
In general terms: The purpose of a counterscreen is to sort out artefacts and off-target activity.

Assay [11] addresses Alpha-galactosidase A (Homo sapiens) (UniProt P06280). The assay is described as follows: Counterscreen for Glucocerebrosidase Inhibitors: qHTS Assay for Human alpha-Galactosidase at pH 4.5 (AID 992). Note: 0% is about no effect. The essentials: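 Fluorogenic 4-MU alpha-D-galactoside (80 uM) hydrolysis, 2 nM enzyme, pH 4.5 citrate buffer + 0.005% Tween-20; 20 min RT; NaOH/glycine pH 10 stop; Ex365/Em440. Compounds titrated 0.7 nM–77 uM; Hill-equation AC50.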

The target in assay [12] is alpha-glucosidase (Oryza sativa, rice) (UniProt Q653V4). The assay can be described thus: Counterscreen for Glucocerebrosidase Inhibitors: qHTS Assay for Rice alpha-Glucosidase at pH 5.0 (AID 997).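 Note: 0% = full activity with enzyme and -100% = basal without enzyme.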 The essentials:
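Endpoint fluorogenic assay at pH 5.0: compounds (0.7 nM to 77 uM) titrated against 4 nM rice enzyme and 400 uM 4-MU-alpha-glucoside for 20 min at room temperature; NaOH/glycine stop, read ex 365/em 440 nm, Hill-fitted AC50.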

The target in assay [13] is Alpha-galactosidase (Coffea arabica) (UniProt Q42656). The assay is described as follows: Counterscreen for Glucocerebrosidase Inhibitors: qHTS Assay for Coffee Bean alpha-Galactosidase at pH 5.9 (AID 998).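 Note: plate controls were uninhibited enzyme for no effect and no-enzyme basal signal for full effect.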 The essentials:
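Enzyme 2 nM + cpd (0.7 nM–77 uM titration) + 4-MU-alpha-Gal 80 uM, pH 5.9 citrate/Tween-20, RT 20 min, NaOH/glycine stop pH 10, fluor 365/440. Normalized to no-enzyme and full-activity controls; Hill-fit AC50.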

Inconclusive results are not listed. The source made the active and inactive calls. Unless noted, calls come from the whole dose curve; as a rule, active = well fitted curve in the direction sought with a large enough effect; inconclusive = small, poorly fitted or top-dose-only effect, or another doubt; inactive = no such curve, though single readings can be large; an effect the other way counts as inactive or inconclusive.

Sequence of Alpha-galactosidase (Coffea arabica) (Q42656 whole entry, looked up): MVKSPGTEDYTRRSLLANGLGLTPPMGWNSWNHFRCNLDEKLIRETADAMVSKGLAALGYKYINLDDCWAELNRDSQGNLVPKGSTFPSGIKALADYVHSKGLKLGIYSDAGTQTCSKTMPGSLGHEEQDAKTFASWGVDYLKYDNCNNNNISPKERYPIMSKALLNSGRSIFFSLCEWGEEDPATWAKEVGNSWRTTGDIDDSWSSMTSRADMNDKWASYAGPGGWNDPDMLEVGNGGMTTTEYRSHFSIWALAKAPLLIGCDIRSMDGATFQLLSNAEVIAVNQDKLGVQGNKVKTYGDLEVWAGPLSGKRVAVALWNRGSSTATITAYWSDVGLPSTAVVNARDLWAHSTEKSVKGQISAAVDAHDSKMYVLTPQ
Sequence of Pyruvate kinase (Leishmania mexicana) (Q27686 2-499 E452W): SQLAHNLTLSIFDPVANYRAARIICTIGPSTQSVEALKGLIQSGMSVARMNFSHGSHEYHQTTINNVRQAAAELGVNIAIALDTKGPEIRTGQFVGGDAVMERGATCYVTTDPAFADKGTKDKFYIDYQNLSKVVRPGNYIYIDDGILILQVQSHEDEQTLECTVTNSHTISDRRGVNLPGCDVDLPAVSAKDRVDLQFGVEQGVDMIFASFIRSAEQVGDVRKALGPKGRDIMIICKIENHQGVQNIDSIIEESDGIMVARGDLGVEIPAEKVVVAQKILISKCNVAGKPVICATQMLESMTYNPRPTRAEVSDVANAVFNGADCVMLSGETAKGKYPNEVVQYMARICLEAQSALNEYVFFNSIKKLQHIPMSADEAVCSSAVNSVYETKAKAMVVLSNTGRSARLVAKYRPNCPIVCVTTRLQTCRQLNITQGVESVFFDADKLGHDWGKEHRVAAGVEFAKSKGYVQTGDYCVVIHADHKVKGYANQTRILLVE
Sequence of Alpha-galactosidase A (Homo sapiens) (P06280 whole entry, looked up): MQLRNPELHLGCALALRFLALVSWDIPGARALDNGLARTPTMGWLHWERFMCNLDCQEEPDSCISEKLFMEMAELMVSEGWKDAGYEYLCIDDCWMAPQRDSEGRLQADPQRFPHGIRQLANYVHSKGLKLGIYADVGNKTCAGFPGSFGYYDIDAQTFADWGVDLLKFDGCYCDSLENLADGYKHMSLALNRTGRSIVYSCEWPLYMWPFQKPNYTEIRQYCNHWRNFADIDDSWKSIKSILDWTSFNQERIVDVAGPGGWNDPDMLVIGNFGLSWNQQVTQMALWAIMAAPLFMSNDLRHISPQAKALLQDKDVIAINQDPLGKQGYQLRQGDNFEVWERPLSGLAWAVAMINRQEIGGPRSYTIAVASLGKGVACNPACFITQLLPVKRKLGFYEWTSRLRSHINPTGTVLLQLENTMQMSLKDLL
Sequence of Pyruvate kinase PKM (Homo sapiens) (P14618 whole entry, looked up): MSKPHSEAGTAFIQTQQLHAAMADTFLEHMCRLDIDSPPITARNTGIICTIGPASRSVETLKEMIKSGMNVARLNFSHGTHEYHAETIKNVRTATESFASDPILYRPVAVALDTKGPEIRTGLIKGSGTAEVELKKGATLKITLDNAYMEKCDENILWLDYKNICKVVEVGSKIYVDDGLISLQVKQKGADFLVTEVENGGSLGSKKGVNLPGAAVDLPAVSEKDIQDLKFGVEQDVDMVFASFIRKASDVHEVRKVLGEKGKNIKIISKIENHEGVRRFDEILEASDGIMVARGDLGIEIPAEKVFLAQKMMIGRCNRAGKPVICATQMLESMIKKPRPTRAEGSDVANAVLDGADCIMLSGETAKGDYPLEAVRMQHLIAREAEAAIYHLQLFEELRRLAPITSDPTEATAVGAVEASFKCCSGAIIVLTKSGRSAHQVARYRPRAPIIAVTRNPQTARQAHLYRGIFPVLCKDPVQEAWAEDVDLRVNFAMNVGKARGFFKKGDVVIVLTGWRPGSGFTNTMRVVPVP
Sequence of Guanine nucleotide-binding protein G(i) subunit alpha-1 (Homo sapiens) (P63096 whole entry, looked up): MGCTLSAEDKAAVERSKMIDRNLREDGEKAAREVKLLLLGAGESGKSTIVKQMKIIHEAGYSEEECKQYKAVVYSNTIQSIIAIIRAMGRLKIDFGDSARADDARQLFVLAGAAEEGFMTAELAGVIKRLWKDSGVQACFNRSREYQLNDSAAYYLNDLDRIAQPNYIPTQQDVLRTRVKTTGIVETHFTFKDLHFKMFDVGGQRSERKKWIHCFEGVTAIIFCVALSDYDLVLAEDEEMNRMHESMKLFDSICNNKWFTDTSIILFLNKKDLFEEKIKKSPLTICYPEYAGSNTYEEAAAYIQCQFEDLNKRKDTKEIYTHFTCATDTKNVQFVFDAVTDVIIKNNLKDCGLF
Sequence of Muscarinic acetylcholine receptor M1 (Rattus norvegicus) (P08482 whole entry, looked up): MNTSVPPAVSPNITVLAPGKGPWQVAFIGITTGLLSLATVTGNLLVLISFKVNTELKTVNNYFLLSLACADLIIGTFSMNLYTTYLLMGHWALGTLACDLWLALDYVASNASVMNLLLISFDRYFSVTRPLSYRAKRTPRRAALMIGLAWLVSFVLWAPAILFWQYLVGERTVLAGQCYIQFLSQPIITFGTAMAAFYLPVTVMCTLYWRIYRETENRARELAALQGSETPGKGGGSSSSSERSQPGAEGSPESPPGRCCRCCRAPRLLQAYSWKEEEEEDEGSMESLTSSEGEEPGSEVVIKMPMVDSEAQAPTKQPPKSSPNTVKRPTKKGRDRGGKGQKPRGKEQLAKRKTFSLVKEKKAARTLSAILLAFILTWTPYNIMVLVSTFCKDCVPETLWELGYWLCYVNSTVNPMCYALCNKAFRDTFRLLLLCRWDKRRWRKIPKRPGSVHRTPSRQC
Sequence of Cytochrome P450 3A4 (Homo sapiens) (P08684 whole entry, looked up): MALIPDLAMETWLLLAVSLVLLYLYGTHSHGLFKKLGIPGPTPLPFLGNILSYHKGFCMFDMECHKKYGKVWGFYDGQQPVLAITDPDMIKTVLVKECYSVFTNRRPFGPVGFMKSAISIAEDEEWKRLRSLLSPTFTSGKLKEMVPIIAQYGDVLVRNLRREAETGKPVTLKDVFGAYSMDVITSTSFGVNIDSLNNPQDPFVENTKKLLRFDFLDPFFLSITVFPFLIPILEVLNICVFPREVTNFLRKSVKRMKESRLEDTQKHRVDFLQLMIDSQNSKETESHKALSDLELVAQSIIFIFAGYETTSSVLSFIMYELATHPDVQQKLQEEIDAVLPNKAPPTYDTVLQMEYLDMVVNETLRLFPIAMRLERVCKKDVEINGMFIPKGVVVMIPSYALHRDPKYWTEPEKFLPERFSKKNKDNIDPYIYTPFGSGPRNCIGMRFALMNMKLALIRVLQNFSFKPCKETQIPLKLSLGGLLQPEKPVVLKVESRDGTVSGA
Sequence of Cytochrome P450 1A2 (Homo sapiens) (P05177 whole entry, looked up): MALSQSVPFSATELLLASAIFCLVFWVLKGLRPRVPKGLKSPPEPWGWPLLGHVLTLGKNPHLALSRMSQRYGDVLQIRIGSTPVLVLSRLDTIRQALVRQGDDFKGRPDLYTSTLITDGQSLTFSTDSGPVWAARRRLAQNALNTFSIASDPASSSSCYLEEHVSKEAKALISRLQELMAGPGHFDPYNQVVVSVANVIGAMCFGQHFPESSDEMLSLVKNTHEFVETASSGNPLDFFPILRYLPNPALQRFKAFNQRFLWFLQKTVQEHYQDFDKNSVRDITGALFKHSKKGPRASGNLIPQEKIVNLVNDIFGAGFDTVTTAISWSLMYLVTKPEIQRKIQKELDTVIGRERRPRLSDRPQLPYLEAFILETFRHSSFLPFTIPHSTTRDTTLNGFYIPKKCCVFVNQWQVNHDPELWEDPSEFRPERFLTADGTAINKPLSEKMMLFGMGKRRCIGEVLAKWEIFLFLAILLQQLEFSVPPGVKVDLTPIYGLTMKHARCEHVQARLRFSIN

For `NCC#Cc1ccccc1`, the Potency was 3.16 µM (active) in [1] and 6.31 µM (active) in assay [6]. Moreover, in assay [2], the activity change, negative = inhibition was 3.19% (inactive). The result in assay [3], in assay [4], in assay [9], in assay [10], in assay [11] and in [12] was inactive. In addition, the result in assay [13] was inactive. Further, the Potency result in [5], in assay [7] and in assay [8] was “inactive” each time.
